Records with an inconclusive call do not appear. Entries that show only a call come without a potency. Active and inactive are the calls of the source. Unless noted, calls follow the shape of the dose curve; as a rule, active = well fitted activation curve with a large enough effect in the main read-out, with a control signal flat (not every such curve was filed as active); inconclusive = small, poorly fitted or top-dose-only effect, or effect the other way, or a change in a side signal; inactive = flat fitted curve, though single readings scatter.
Each molecule was assayed against 3',5'-cyclic-AMP phosphodiesterase 4B (Homo sapiens) (UniProt Q07343) (assay: qHTS Assay for Inhibitors of PDE-IV (AID 607)). Conditions: HEK293 ACTOne CNG channel cells, membrane potential fluorescence; series mostly up to 22.9 µM.
3',5'-cyclic-AMP phosphodiesterase 4B (Homo sapiens), sequence (Q07343 whole entry, looked up): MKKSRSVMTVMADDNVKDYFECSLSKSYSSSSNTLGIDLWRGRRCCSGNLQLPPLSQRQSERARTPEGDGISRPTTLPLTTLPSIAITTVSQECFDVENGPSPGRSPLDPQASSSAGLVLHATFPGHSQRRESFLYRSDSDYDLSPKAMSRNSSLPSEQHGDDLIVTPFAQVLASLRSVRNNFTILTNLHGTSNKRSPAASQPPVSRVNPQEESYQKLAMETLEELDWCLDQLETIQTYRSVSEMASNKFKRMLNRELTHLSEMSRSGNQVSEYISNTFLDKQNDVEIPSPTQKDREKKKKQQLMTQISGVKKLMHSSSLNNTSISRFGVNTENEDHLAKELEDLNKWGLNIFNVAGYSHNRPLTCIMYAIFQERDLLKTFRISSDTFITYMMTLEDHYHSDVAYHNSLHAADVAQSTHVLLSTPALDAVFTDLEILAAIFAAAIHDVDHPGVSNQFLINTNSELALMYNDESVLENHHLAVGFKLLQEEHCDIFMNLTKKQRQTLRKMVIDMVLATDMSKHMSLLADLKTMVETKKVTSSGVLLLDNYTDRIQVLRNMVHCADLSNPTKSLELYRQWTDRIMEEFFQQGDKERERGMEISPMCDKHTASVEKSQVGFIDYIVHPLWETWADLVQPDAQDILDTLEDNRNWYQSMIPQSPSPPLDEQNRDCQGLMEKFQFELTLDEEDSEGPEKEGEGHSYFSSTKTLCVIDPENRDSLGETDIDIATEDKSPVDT
In short: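 The readout is membrane depolarisation from a cAMP-sensing CNG channel, detected with a potential dye at ex 535/em 590. Cells were HEK293-derived (endogenous PDE-IV) at 1000 cells/well, titrated up to 22.9 uM final.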
With `O=C(O)CCCCCCCC(=O)O` the Potency was “inactive”. `Cc1ccc(=O)n(-c2ccccc2)c1` was tested, and the Potency was “inactive”. In the case of `CN(C)CC/C=C1\c2ccccc2COc2ccccc21`, the Potency is reported as “inactive”. `CN(C)C(=O)Oc1ccc[n+](C)c1` was tested, and the Potency was “inactive”. `CC1=NS(=O)(=O)c2cc(Cl)ccc2N1` was tested, and the Potency was “inactive”. With `FC(F)(F)c1ccccc1-n1ccnc1` the Potency was “inactive”. For `CCCOc1ccccc1-c1nc2n[nH]nc2c(=O)[nH]1`, the Potency was “inactive”. For `CN1CCN(C2=Nc3ccccc3Oc3ccc(Cl)cc32)CC1`, the Potency was “inactive”. For `CCc1cccc(N(C)C(N)=Nc2cccc3ccccc23)c1`, the Potency was “inactive”. In the case of `CC[N+](C)(C)c1cccc(O)c1`, the Potency is reported as “inactive”. For `CN(C)C(=O)Oc1cccc([N+](C)(C)C)c1`, the Potency was “inactive”. For `CC1=C(C)C(=O)C(CCCCC#CCCCC#CCO)=C(C)C1=O`, the Potency was “inactive”. In the case of `CCC(=O)c1ccc2c(c1)N(CCCN(C)C)c1ccccc1S2`, the Potency is reported as “inactive”. For `CN1CCN(CC(=O)N2c3ccccc3C(=O)Nc3cccnc32)CC1`, the Potency was “inactive”. With `CCCN(CCC)CCc1cccc2c1CC(=O)N2` the Potency was “inactive”. `CN(C)CCCN1c2ccccc2Sc2ccc(C(F)(F)F)cc21` was tested, and the Potency was “inactive”. For `CC(C)NNC(=O)c1ccncc1`, the Potency was “inactive”. With `c1cnc(N2CCN(Cc3ccc4c(c3)OCO4)CC2)nc1` the Potency was “inactive”. In the case of `c1cc(CN2CCCCC2)cc(OCCCNc2nc3ccccc3s2)c1`, the Potency is reported as “inactive”. `COC(=O)[C@@H](N)Cc1ccc(O)c(O)c1` was tested, and the Potency was “inactive”. For `CN(C)CCOC(=O)COc1ccc(Cl)cc1`, the Potency was “inactive”. With `C[n+]1cc2c3c(ccc2c2ccc4cc5c(cc4c21)OCO5)OCO3` the Potency was “inactive”. In the case of `CCn1cc(C(=O)O)c(=O)c2cc3c(cc21)OCO3`, the Potency is reported as “inactive”. In the case of `O=C(CCNNC(=O)c1ccncc1)NCc1ccccc1`, the Potency is reported as “inactive”. In the case of `CCCC(C(=O)OCCN(CC)CC)(c1ccccc1)c1ccccc1`, the Potency is reported as “inactive”. With `O=C(O)CN(CCOCCOCCN(CC(=O)O)CC(=O)O)CC(=O)O` the Potency was “inactive”. With `Brc1c(NC2=NCCN2)ccc2nccnc12` the Potency was “inactive”. With `CCN1CCc2nc(N)oc2CC1` the Potency was “inactive”. With `Cc1nc2ccccn2c(=O)c1CCN1CCC(C(=O)c2ccc(F)cc2)CC1` the Potency was “inactive”. For `CC(C)[N+](C)(CCOC(=O)C1c2ccccc2Oc2ccccc21)C(C)C`, the Potency was “inactive”. In the case of `C#CCN(C)CCCOc1ccc(Cl)cc1Cl`, the Potency is reported as “inactive”. For `O=C1NCN(c2ccccc2)C12CCN(CCCC(c1ccc(F)cc1)c1ccc(F)cc1)CC2`, the Potency was “inactive”. For `CCOC(=O)c1cnc2c(cnn2CC)c1NN=C(C)C`, the Potency was 0.951 µM (active).

Each molecule was assayed against Guanine nucleotide-binding protein G(i) subunit alpha-1 (Homo sapiens) (UniProt P63096) (assay: qHTS Assay for Inhibitors of RGS12 GoLoco Motif Activity (Green Fluorophore) (AID 879; active = well fitted curve in the direction sought with a large enough effect; an effect the other way counts as inactive or inconclusive)). Conditions: Galphai1/FITC-RGS12 GoLoco peptide, fluorescence polarization; series mostly up to 57.1 µM.
Guanine nucleotide-binding protein G(i) subunit alpha-1 (Homo sapiens), sequence (P63096 whole entry, looked up): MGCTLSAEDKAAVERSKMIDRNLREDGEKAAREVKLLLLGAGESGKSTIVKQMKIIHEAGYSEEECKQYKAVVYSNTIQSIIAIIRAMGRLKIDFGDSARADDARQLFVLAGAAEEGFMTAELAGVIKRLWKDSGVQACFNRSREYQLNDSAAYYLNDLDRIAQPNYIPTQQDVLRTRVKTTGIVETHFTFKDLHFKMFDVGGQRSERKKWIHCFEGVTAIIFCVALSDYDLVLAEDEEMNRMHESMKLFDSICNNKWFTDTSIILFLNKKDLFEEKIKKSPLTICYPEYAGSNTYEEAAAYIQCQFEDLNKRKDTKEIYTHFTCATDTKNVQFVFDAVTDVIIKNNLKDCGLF
In short: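 Fluorescence polarization assay: 50 nM Gαi1 with 10 nM FITC-labeled RGS12 GoLoco peptide in 10 mM Tris pH 7.5, 150 mM NaCl, 0.1 mM GDP, 0.05% NP40, 10 min at room temperature with compound.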
For `O=C(O)CCCCCCCC(=O)O`, the Potency was “inactive”. For `Cc1ccc(=O)n(-c2ccccc2)c1`, the Potency was “inactive”. For `CN(C)CC/C=C1\c2ccccc2COc2ccccc21`, the Potency was “inactive”. For `CN(C)C(=O)Oc1ccc[n+](C)c1`, the Potency was “inactive”. With `CC1=NS(=O)(=O)c2cc(Cl)ccc2N1` the Potency was “inactive”. In the case of `FC(F)(F)c1ccccc1-n1ccnc1`, the Potency is reported as “inactive”. `CCCOc1ccccc1-c1nc2n[nH]nc2c(=O)[nH]1` was tested, and the Potency was “inactive”. In the case of `CN1CCN(C2=Nc3ccccc3Oc3ccc(Cl)cc32)CC1`, the Potency is reported as “inactive”. With `CCc1cccc(N(C)C(N)=Nc2cccc3ccccc23)c1` the Potency was “inactive”. In the case of `CC[N+](C)(C)c1cccc(O)c1`, the Potency is reported as “inactive”. In the case of `CN(C)C(=O)Oc1cccc([N+](C)(C)C)c1`, the Potency is reported as “inactive”. With `CC1=C(C)C(=O)C(CCCCC#CCCCC#CCO)=C(C)C1=O` the Potency was “inactive”. For `CCC(=O)c1ccc2c(c1)N(CCCN(C)C)c1ccccc1S2`, the Potency was “inactive”. With `CN1CCN(CC(=O)N2c3ccccc3C(=O)Nc3cccnc32)CC1` the Potency was “inactive”. In the case of `CCCN(CCC)CCc1cccc2c1CC(=O)N2`, the Potency is reported as “inactive”. With `CN(C)CCCN1c2ccccc2Sc2ccc(C(F)(F)F)cc21` the Potency was “inactive”. `CC(C)NNC(=O)c1ccncc1` was tested, and the Potency was “inactive”. `c1cnc(N2CCN(Cc3ccc4c(c3)OCO4)CC2)nc1` was tested, and the Potency was “inactive”. For `c1cc(CN2CCCCC2)cc(OCCCNc2nc3ccccc3s2)c1`, the Potency was “inactive”. For `COC(=O)[C@@H](N)Cc1ccc(O)c(O)c1`, the Potency was “inactive”. `CN(C)CCOC(=O)COc1ccc(Cl)cc1` was tested, and the Potency was “inactive”. In the case of `C[n+]1cc2c3c(ccc2c2ccc4cc5c(cc4c21)OCO5)OCO3`, the Potency is reported as 12.6 µM (active). For `CCn1cc(C(=O)O)c(=O)c2cc3c(cc21)OCO3`, the Potency was “inactive”. `O=C(CCNNC(=O)c1ccncc1)NCc1ccccc1` was tested, and the Potency was “inactive”. In the case of `CCCC(C(=O)OCCN(CC)CC)(c1ccccc1)c1ccccc1`, the Potency is reported as “inactive”. `O=C(O)CN(CCOCCOCCN(CC(=O)O)CC(=O)O)CC(=O)O` was tested, and the Potency was “inactive”. `Brc1c(NC2=NCCN2)ccc2nccnc12` was tested, and the Potency was “inactive”. `CCN1CCc2nc(N)oc2CC1` was tested, and the Potency was “inactive”. `Cc1nc2ccccn2c(=O)c1CCN1CCC(C(=O)c2ccc(F)cc2)CC1` was tested, and the Potency was “inactive”. In the case of `CC(C)[N+](C)(CCOC(=O)C1c2ccccc2Oc2ccccc21)C(C)C`, the Potency is reported as “inactive”. For `C#CCN(C)CCCOc1ccc(Cl)cc1Cl`, the Potency was “inactive”. `O=C1NCN(c2ccccc2)C12CCN(CCCC(c1ccc(F)cc1)c1ccc(F)cc1)CC2` was tested, and the Potency was “inactive”. `CCOC(=O)c1cnc2c(cnn2CC)c1NN=C(C)C` was tested, and the Potency was “inactive”.

The molecules below were run against Cytochrome P450 2C9 (Homo sapiens) (UniProt P11712) (assay: qHTS Assay for Inhibitors and Substrates of Cytochrome P450 2C9 (AID 883; active = well fitted curve in the direction sought with a large enough effect; an effect the other way counts as inactive or inconclusive; also: nearly all actives have a fitted effect of over 60% in size)). Conditions: recombinant CYP2C9, luciferin-H luminescence, 60 min; series mostly up to 57.1 µM.
Cytochrome P450 2C9 (Homo sapiens), sequence (P11712 whole entry, looked up): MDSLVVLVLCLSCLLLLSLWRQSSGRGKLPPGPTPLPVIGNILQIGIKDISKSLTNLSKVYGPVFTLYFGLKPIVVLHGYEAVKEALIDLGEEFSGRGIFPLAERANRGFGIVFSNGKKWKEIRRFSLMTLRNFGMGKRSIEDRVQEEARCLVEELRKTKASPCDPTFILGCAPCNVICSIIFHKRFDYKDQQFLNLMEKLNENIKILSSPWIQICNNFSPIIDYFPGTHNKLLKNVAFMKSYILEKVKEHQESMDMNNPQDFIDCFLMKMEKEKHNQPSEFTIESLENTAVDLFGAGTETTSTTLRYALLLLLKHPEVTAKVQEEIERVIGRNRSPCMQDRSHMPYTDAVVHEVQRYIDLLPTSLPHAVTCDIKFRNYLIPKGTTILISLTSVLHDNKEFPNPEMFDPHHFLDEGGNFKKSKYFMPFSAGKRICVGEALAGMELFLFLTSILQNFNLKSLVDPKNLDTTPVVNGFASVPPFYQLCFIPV
In short: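 A luminogenic readout tracked human CYP2C9 (10nM) converting deoxyluciferin (100uM, at KM) in 25mM KPO4 during 60 min at 37C with regenerated NADPH. Values normalized to 57uM sulphaphenazole as complete inhibition.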
With `Cc1ccc(=O)n(-c2ccccc2)c1` the Potency was “inactive”. For `CC1=NS(=O)(=O)c2cc(Cl)ccc2N1`, the Potency was “inactive”. In the case of `CC1=C(C)C(=O)C(CCCCC#CCCCC#CCO)=C(C)C1=O`, the Potency is reported as 5.01 µM (active). With `Brc1c(NC2=NCCN2)ccc2nccnc12` the Potency was “inactive”. With `Cc1nc2ccccn2c(=O)c1CCN1CCC(C(=O)c2ccc(F)cc2)CC1` the Potency was “inactive”.
Potency is read from the fitted curve at half-maximal effect.
